From PubChem BioAssay AID2057 (The Scripps Research Institute Molecular Screening Center, 2009)
Among all 320,000 compounds or so, about 2,100 (0.66%) were called active. Shown is part of a subset that was picked to be rich in actives. Values without a mark were called inactive.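 Rule for the calls: active = inhibition above the mean inhibition of all tested compounds plus 3 SD, set per campaign (cut at about 40% in these data); inactive = the rest.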

Biological target: Induced myeloid leukemia cell differentiation protein Mcl-1 (Homo sapiens) (UniProt Q07820)
Experiment: inhibitors of MCL1 binding to BIM-BH3, primary screen, biochemical, fluorescence polarization (AID 2057);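 note: 0% = DMSO wells and 100% = unlabeled Bim-BH3 peptide control; higher means more loss of mP so more displacement of Bim peptide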
Settings: GST-MCL1 / FITC-Bim-BH3 fluorescence polarization; at 10.9 µM; hits give high values

Chain of Induced myeloid leukemia cell differentiation protein Mcl-1 (Homo sapiens) (Q07820 whole entry, looked up): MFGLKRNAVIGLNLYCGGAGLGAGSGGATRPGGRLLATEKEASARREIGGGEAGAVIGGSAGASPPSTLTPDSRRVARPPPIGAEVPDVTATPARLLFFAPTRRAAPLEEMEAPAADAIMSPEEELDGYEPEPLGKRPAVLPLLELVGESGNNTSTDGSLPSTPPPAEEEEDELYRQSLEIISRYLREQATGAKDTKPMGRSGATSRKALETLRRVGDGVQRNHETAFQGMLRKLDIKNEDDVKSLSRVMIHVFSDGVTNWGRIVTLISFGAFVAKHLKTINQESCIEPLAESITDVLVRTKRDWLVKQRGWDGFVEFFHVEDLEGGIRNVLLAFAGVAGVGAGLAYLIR

For O=C1NC(=O)N(c2ccccc2)C(=O)/C1=C/c1ccc([N+](=O)[O-])s1, the inhibition was 44.1% (active).
In the case of COc1cccc(N2C(=O)NC(=O)/C(=C\c3cn(C)c4ccccc34)C2=O)c1, the inhibition is reported as 55% (active).
COc1ccc(N2C(=O)/C(=C/c3ccco3)C(=O)NC2=S)cc1 was tested, and the inhibition was 53.9% (active).

Compared with CCOP(=S)(OCC)SCOC(=O)NCC(=O)OC, CCN(CC)C(=O)Oc1ccc(NC(=O)N2CCOCC2)cc1 is lower in inhibition: 6.09% for the first, 3.93% for the second.

First: C=CCN1C(=O)C2(C(C(=O)OCC)=C(N)Oc3c2c(=O)oc2ccccc32)c2ccccc21 (stereo not given)
Second: Cc1cc(/C=C2/C(=O)NC(=O)N(Cc3ccco3)C2=O)c(C)n1-c1ccc(C(=O)O)cc1
The inhibition of the first is higher: 1.78% for the first, -11.8% for the second.

Compared with Cc1ccccc1N1C(=O)NC(=O)/C(=C\c2cc(C)n(C)c2C)C1=O, Cc1c(C(=O)O)cccc1-n1c(C)cc(/C=C2\C(=O)NC(=O)N(c3ccc4c(c3)OCO4)C2=O)c1C is higher in inhibition: 1.23% for the first, 2.52% for the second.

Going from Cc1cccc(OP(=O)(Oc2cccc(C)c2)OC(c2ccccc2)C(F)(F)F)c1 (stereo not given) to CN(c1ccccc1)c1ccc([N+](=O)[O-])c2nonc12, the inhibition falls from 2.04% to -24.9%.

Compared with O=C(CCC(=O)N1C[C@H]2C[C@@H](C1)c1cccc(=O)n1C2)NCc1ccccc1C(F)(F)F, COc1cccc(OC)c1C(=O)NC(=S)N1C[C@H]2C[C@H](C1)c1cccc(=O)n1C2 is higher in inhibition: 2.96% for the first, 9.55% for the second.

Compared with COc1ccc(CN2C(=O)NC(=O)/C(=C\c3ccc(OC)c(OC)c3OC)C2=O)cc1, Cc1ccc(C)c(NC2=NCCCS2)c1 is higher in inhibition: -3.16% for the first, 0.88% for the second.
